Measurements: PubChem BioAssay AID652181 (The Scripps Research Institute Molecular Screening Center, 2013)

System: Hsp90 CT
Assay: HSP90 domain binders, late-stage follow-up, orthogonal assay for selective HSP90 inhibitor project, biophysical, surface plasmon resonance (AID 652181)
Details: Surface plasmon resonance binding to HSP90 domains, at 200 µM, stronger effect = higher value

Structure (SMILES)	binding
Cc1cc(NO)nc(-c2ccc(Br)cc2)n1	0.77
COc1cc(/C=N/Nc2ccc(Cl)c(C(=O)O)c2)ccc1OC(=O)c1ccc(F)cc1	-4.19
CC(=O)Nc1ccccc1OCC(=O)c1cc(C)n(Cc2cccs2)c1C	10.6
Cc1c(-c2nc(-c3ccc(C(C)(C)C)cc3)no2)n(C)oc1=O	4.46
Cc1c(-c2nc(-c3ccc(C(F)(F)F)cc3)no2)n(C)oc1=O	7.47
CCOC(=O)c1csc(NC(=O)c2cc3ccccc3o2)n1	6.43
COc1ccccc1NC(=O)c1coc(=O)c(Br)c1	11.7
CCOC(=O)C1=C(c2ccc(OC)cc2)C(=O)c2ccccc2C1=O	11.2
CCc1ccc(OCc2ccc(C(=O)OC)o2)cc1	6.78
COC(=O)c1ccccc1OCCCOc1ccc(C)cc1OC	10.2
